From PubChem BioAssay (NCI) come the findings set out here.

Several values for one entry are separate records, joined by “and”; a condition that tells them apart may be missing. Equal values may be shown once. This is part of a sample that, as a whole, favours compounds with a hit. Of some 83,000 tested, about 20% had one in any assay.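 Treatment: one concentration, 48 hours, 96-well format. Scoring: percent growth, with anything below 10 considered active.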 Activity calls are given as the source filed them.

The first assay deals with MCF7 breast. The assay can be described thus: NCI-60 one-dose screen, 48 h (100 = growth as untreated, 0 = no growth, -100 = all killed). Conditions: 10 µM unless noted.
In the case of `S=c1nc(CS)[nH]c2ccccc12`, the growth is 79.6% (inactive).
For the compound `O=C(CC1(O)C(=O)Nc2ccc(Br)cc21)c1ccc(Cl)cc1` (stereo not drawn), the growth is 98% (inactive).
Still for that read-out and setting: the same measure for `Clc1ccc(/C=N\N2CCCCCC2)cc1`: 98.8% (inactive) and 96.2% (inactive); for `COc1ccc(Nc2ncnc3ccc(-c4cncc(NS(C)(=O)=O)c4)cc23)cc1Cl`: 15% (inactive).
`O=C(c1cccc(Br)c1)N1CCN(c2ccnc3cc(Cl)ccc23)CC1`: the growth is 88.7% (inactive).
Take `CCCn1nc(C(=O)N2CCCCC2)c2c1CCC(N1CCC(c3ccncc3)CC1)C2` (stereo not drawn): the growth was 99.6% (inactive).
Same read-out and setting: the same measure for `O=C(Nc1cc(C(F)(F)F)cc(C(F)(F)F)c1)c1cc(Cl)ccc1O`: 3.02% (active) and 1.11% (active).
For `Cc1cnc(C(=O)NNc2nc3sc4c(c3c(=O)[nH]2)C(C)CCC4)cn1` (stereo not drawn), the growth was 13.9% (inactive).
Still for that read-out and setting: the same measure for `CN1CCN(CCNC(=O)c2cccc(CN3c4cccc5c4C(=Cc4cccnc43)N(C)C5=O)c2)CC1`: 16.6% (inactive).
The same measure, in the same setting: the same measure for `CCNC(=O)Oc1ccc(/C(=C(/C)Cc2ccc(OC)cc2)c2ccc(OCCN(CC)CC)cc2)cc1`: 18.3% (inactive); for `COc1c(NC=O)c2c(c([N+](=O)[O-])c1OC)C(=O)OC2`: 97.2% (inactive) and 89.6% (inactive); for `COc1cc(/C=C2\C(=O)N(CCCCn3c4ccccc4c(=O)c4ccccc43)c3ccccc32)cc(OC)c1O`: 22.8% (inactive).
On the same count and under the same terms, the same measure for `Cc1c(O)c(O)cc2c3c(oc12)CC(c1ccc2c(c1)OCO2)CC3=O` (stereo not drawn): 73.6% (inactive); for `CC(=NCc1ccccc1)c1ccc(O)cc1O`: 97.8% (inactive); for `COc1ccc(CCNC(=O)COc2cc3c(Nc4ccc(F)c(Cl)c4)ncnc3cc2OC)cc1OC`: 91.9% (inactive).
On to `COc1cccc(NC(=O)c2sc3nc(C)c(C(O)c4ccccc4)cc3c2N)c1` (stereo not drawn), for which the growth is 17.9% (inactive).
As to `Cc1cc2nc(C(Cl)Cl)nc(-c3ccc(Cl)cc3)n2n1`, the growth is 2.98% (active).
Still for that read-out and setting: the same measure for `Nc1ccc(S(=O)(=O)c2ccc(N)cc2)cc1`: 99.5% (inactive) and 104% (inactive).
Take `CCCCCO/N=C\c1c2c(O)c3c(O)c(C)c4c(c3c1O)C(=O)C(C)(O/C=C\C(OC)C(C)C(OC(C)=O)C(C)C(O)C(C)C(O)C(C)/C=C\C=C(\C)C(=O)N2)O4` (stereo not drawn): the growth is 17% (inactive).
Still for that read-out and setting: under `COc1ccc(-c2nc(Cl)c3c(C)nn(-c4ccc(F)cc4)c3n2)cc1` stands 105% (inactive).
On the same count and under the same terms, under `COc1ccc(Oc2nc(Nc3ccc(N4CCOCC4)cc3)ncc2NC(=O)c2cccc(C(F)(F)F)c2)cc1` stands 79.3% (inactive).
Turning to `O=C1C=CC(=O)N1c1ccc2ccccc2c1`, the growth was 95.4% (inactive) and 106% (inactive).
Still for that read-out and setting: the same measure for `CN(C)C1CCN(C(=O)c2ccc(NC(=O)Nc3ccc(-c4nc(N5CCOCC5)c5cccn5n4)cc3)cc2)CC1`: -4.03% (active).
On the same count and under the same terms, under `O=C(Cc1ccc(F)cc1)c1ccccc1` stands 103% (inactive); under `Cc1ccc(C(=O)c2ccc(CC(=O)N=Nc3c(O)[nH]c4ccc(OC(F)(F)F)cc34)n2C)cc1`, 91.5% (inactive).
The same measure, in the same setting: under `O=C(NNc1ccccc1)C1CCCN1` (stereo not drawn) stands 76.4% (inactive).
As to `O=C(/C=C/c1ccc(F)cc1)Nc1ncc(Cc2ccc(F)cc2)s1`, the growth was 17.9% (inactive).
On the same count and under the same terms, under `O=C1/C(=C/c2ccccc2[N+](=O)[O-])Cc2ccccc21` stands 9.87% (active) and 13% (inactive).
Same read-out and setting: the same measure for `CCCO/N=C/c1ccccn1`: 89.2% (inactive) and 92.4% (inactive); for `COc1cc2nc3cc([N+](=O)[O-])ccc3c(NCCNCC(C)(C)O)c2cc1OC`: -14.1% (active); for `Cc1ccc(-c2nc(SCC(=O)c3ccc(C#N)cc3)[nH]c(=O)c2C#N)cc1`: 96.5% (inactive).
On the same count and under the same terms, under `COc1ccc(/C=C/C(=O)c2cc3c(N)c(C(=O)Nc4ccccc4)sc3nc2C)cc1` stands 7.19% (active); under `CC1(C)C(N)=Nc2cc(OCCCN3Cc4ccc(OCCc5cn(CC(=O)N6CCC(CCN7CCCC7)CC6)nn5)cc4C3)c(OCC3CC3)cc21`, 89.3% (inactive); under `CCCN1C(=O)/C(=c2\sc3n(c2=O)NC2C(N=3)N(CC)C(=O)N2CC)c2ccccc21` (stereo not drawn), 17.5% (inactive).
For `c1cc(NCCCCN2CCOCC2)c2ccc3c(ccc4c(NCCN5CCOCC5)ccnc43)c2n1`, the growth is 58.5% (inactive).
The same measure, in the same setting: the same measure for `Clc1cccc(Nc2ncnc3ccc(-c4cncc(-n5cnnn5)c4)cc23)c1`: 67.7% (inactive).
Still for that read-out and setting: under `COc1ccc2c(c1)c(-c1nc(-c3c[nH]c4c(Cl)nccc34)cs1)cn2C` stands 8.44% (active); under `C=CCOc1ccc(/C=C2\SC(=S)N(CCc3ccc(O)cc3)C2=O)cc1`, 86.5% (inactive).
Still for that read-out and setting: the same measure for `CCOc1ccc(C(=O)Cc2ccccc2)cc1`: 103% (inactive) and 104% (inactive).

For another assay, the system named is HCT-116 colon. The assay is described as above. To be noted: 10 µM unless noted.
Take `S=c1nc(CS)[nH]c2ccccc12`: the growth was 100% (inactive).
Same read-out and setting: the same measure for `O=C(CC1(O)C(=O)Nc2ccc(Br)cc21)c1ccc(Cl)cc1` (stereo not drawn): 98% (inactive).
On to `Clc1ccc(/C=N\N2CCCCCC2)cc1`, for which the growth is 103% (inactive) and 104% (inactive).
On the same count and under the same terms, the same measure for `COc1ccc(Nc2ncnc3ccc(-c4cncc(NS(C)(=O)=O)c4)cc23)cc1Cl`: 19.1% (inactive); for `O=C(c1cccc(Br)c1)N1CCN(c2ccnc3cc(Cl)ccc23)CC1`: 84.5% (inactive); for `CCCn1nc(C(=O)N2CCCCC2)c2c1CCC(N1CCC(c3ccncc3)CC1)C2` (stereo not drawn): 99.4% (inactive).
Still for that read-out and setting: the same measure for `O=C(Nc1cc(C(F)(F)F)cc(C(F)(F)F)c1)c1cc(Cl)ccc1O`: -20.2% (active) and -28.9% (active); for `Cc1cnc(C(=O)NNc2nc3sc4c(c3c(=O)[nH]2)C(C)CCC4)cn1` (stereo not drawn): 22.5% (inactive); for `CN1CCN(CCNC(=O)c2cccc(CN3c4cccc5c4C(=Cc4cccnc43)N(C)C5=O)c2)CC1`: 25.8% (inactive).
On the same count and under the same terms, the same measure for `CCNC(=O)Oc1ccc(/C(=C(/C)Cc2ccc(OC)cc2)c2ccc(OCCN(CC)CC)cc2)cc1`: 30.9% (inactive).
As to `COc1c(NC=O)c2c(c([N+](=O)[O-])c1OC)C(=O)OC2`, the growth is 108% (inactive) and 106% (inactive).
The same measure, in the same setting: under `COc1cc(/C=C2\C(=O)N(CCCCn3c4ccccc4c(=O)c4ccccc43)c3ccccc32)cc(OC)c1O` stands 57.6% (inactive); under `Cc1c(O)c(O)cc2c3c(oc12)CC(c1ccc2c(c1)OCO2)CC3=O` (stereo not drawn), 90.2% (inactive); under `CC(=NCc1ccccc1)c1ccc(O)cc1O`, 104% (inactive).
The same measure, in the same setting: the same measure for `COc1ccc(CCNC(=O)COc2cc3c(Nc4ccc(F)c(Cl)c4)ncnc3cc2OC)cc1OC`: 107% (inactive); for `COc1cccc(NC(=O)c2sc3nc(C)c(C(O)c4ccccc4)cc3c2N)c1` (stereo not drawn): 8.89% (active).
As to `Cc1cc2nc(C(Cl)Cl)nc(-c3ccc(Cl)cc3)n2n1`, the growth was -2.01% (active).
Still for that read-out and setting: under `Nc1ccc(S(=O)(=O)c2ccc(N)cc2)cc1` stands 107% (inactive) and 94.9% (inactive); under `CCCCCO/N=C\c1c2c(O)c3c(O)c(C)c4c(c3c1O)C(=O)C(C)(O/C=C\C(OC)C(C)C(OC(C)=O)C(C)C(O)C(C)C(O)C(C)/C=C\C=C(\C)C(=O)N2)O4` (stereo not drawn), 9.51% (active).
Still for that read-out and setting: the same measure for `COc1ccc(-c2nc(Cl)c3c(C)nn(-c4ccc(F)cc4)c3n2)cc1`: 96.5% (inactive); for `COc1ccc(Oc2nc(Nc3ccc(N4CCOCC4)cc3)ncc2NC(=O)c2cccc(C(F)(F)F)c2)cc1`: 70.2% (inactive); for `O=C1C=CC(=O)N1c1ccc2ccccc2c1`: 44.9% (inactive) and 54.9% (inactive).
The same measure, in the same setting: the same measure for `CN(C)C1CCN(C(=O)c2ccc(NC(=O)Nc3ccc(-c4nc(N5CCOCC5)c5cccn5n4)cc3)cc2)CC1`: 5.84% (active); for `O=C(Cc1ccc(F)cc1)c1ccccc1`: 103% (inactive); for `Cc1ccc(C(=O)c2ccc(CC(=O)N=Nc3c(O)[nH]c4ccc(OC(F)(F)F)cc34)n2C)cc1`: 97% (inactive).
For the compound `O=C(NNc1ccccc1)C1CCCN1` (stereo not drawn), the growth was 78.8% (inactive).
On to `O=C(/C=C/c1ccc(F)cc1)Nc1ncc(Cc2ccc(F)cc2)s1`, for which the growth is 29.4% (inactive).
Still for that read-out and setting: the same measure for `O=C1/C(=C/c2ccccc2[N+](=O)[O-])Cc2ccccc21`: -76.6% (active) and -25.5% (active).
Same read-out and setting: the same measure for `CCCO/N=C/c1ccccn1`: 102% (inactive); for `COc1cc2nc3cc([N+](=O)[O-])ccc3c(NCCNCC(C)(C)O)c2cc1OC`: -20.9% (active); for `Cc1ccc(-c2nc(SCC(=O)c3ccc(C#N)cc3)[nH]c(=O)c2C#N)cc1`: 88.9% (inactive).
In the case of `COc1ccc(/C=C/C(=O)c2cc3c(N)c(C(=O)Nc4ccccc4)sc3nc2C)cc1`, the growth is 8.12% (active).
As for `CC1(C)C(N)=Nc2cc(OCCCN3Cc4ccc(OCCc5cn(CC(=O)N6CCC(CCN7CCCC7)CC6)nn5)cc4C3)c(OCC3CC3)cc21`, the growth is 103% (inactive).
The same measure, in the same setting: the same measure for `CCCN1C(=O)/C(=c2\sc3n(c2=O)NC2C(N=3)N(CC)C(=O)N2CC)c2ccccc21` (stereo not drawn): 15.6% (inactive); for `c1cc(NCCCCN2CCOCC2)c2ccc3c(ccc4c(NCCN5CCOCC5)ccnc43)c2n1`: 48.4% (inactive).
Still for that read-out and setting: under `Clc1cccc(Nc2ncnc3ccc(-c4cncc(-n5cnnn5)c4)cc23)c1` stands 38.1% (inactive).
The same measure, in the same setting: the same measure for `COc1ccc2c(c1)c(-c1nc(-c3c[nH]c4c(Cl)nccc34)cs1)cn2C`: 92.7% (inactive); for `C=CCOc1ccc(/C=C2\SC(=S)N(CCc3ccc(O)cc3)C2=O)cc1`: 99.6% (inactive).
In the case of `CCOc1ccc(C(=O)Cc2ccccc2)cc1`, the growth was 107% (inactive) and 110% (inactive).
